Growth data for seven molecules are collected here from PubChem BioAssay (NCI).

Some test systems named below: DU-145 prostate; K-562 leukemia; MALME-3M melanoma; MDA-MB-231 breast; RXF 393 renal; SF-268 CNS; SF-295 CNS; SF-539 CNS; UACC-257 melanoma; M14 melanoma; HCT-15 colon; HT29 colon; SNB-75 CNS; SNB-19 CNS; U251 CNS; PC-3 prostate; SK-MEL-5 melanoma; UACC-62 melanoma; LOX IMVI melanoma; SK-MEL-28 melanoma.
Experiment in all cases: NCI-60 one-dose screen, 48 h (100 = growth as untreated, 0 = no growth, -100 = all killed)
Holding throughout (details): 10 µM

This is part of a sample that, as a whole, favours compounds with a hit. Of some 83,000 tested, about 20% had one in any assay.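 The test compound was applied at a single concentration to cells in 96-well plates for 48 hours, and percent growth was recorded.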 Values without a mark were called inactive. Active and inactive are the calls of the source. How the source made its calls: active means growth percent below 10; inactive means the rest.

Take `COc1cc(-c2nc3cc(Cl)c(Cl)cc3[nH]2)ccc1OCC(=O)NN`: the growth in the assay with DU-145 prostate is 75.5%; with K-562 leukemia, 31.9%; in the assay with MALME-3M melanoma, 95.3%; in the assay on MDA-MB-231 breast, 57.8%; in the assay with RXF 393 renal it was 131%; in the assay with SF-268 CNS it was 77.6%. Also, the growth in the assay on SF-295 CNS was 71.5%; in the assay with SF-539 CNS, 80.5%; in the assay on UACC-257 melanoma it was 96.9%; with M14 melanoma it was 95.1%; in the assay with HCT-15 colon, 65.2%; in the assay on HT29 colon it was 98%. Also, the growth with SNB-75 CNS is 106%; in the assay on SNB-19 CNS, 93%; with U251 CNS it was 91.2%; in the assay with PC-3 prostate, 73.8%; in the assay with SK-MEL-5 melanoma, 91%; in the assay on UACC-62 melanoma, 27.5%. The figures for the growth with LOX IMVI melanoma and in the assay on SK-MEL-28 melanoma were 28.5% and 96.4%, respectively.
As to `CCCCCC(=O)N1c2ccccc2NC2=C(C(=O)CC(c3ccc(OC)c(OC)c3)C2)C1c1ccc(C(F)(F)F)cc1` (stereo not given), the growth in the assay with DU-145 prostate was 85%; with K-562 leukemia it was 28.4%; in the assay on MALME-3M melanoma it was 84.3%; with MDA-MB-231 breast it was 69%; in the assay on RXF 393 renal it was 1.04% (active); in the assay on SF-268 CNS, 57.3%. In addition, the growth in the assay on SF-295 CNS was 36.1%; in the assay with SF-539 CNS, 80.7%; in the assay with UACC-257 melanoma, 41.8%; in the assay on M14 melanoma, 58.3%; in the assay on HCT-15 colon, 60.6%; in the assay on HT29 colon it was 88%. The growth is 82.7% in the assay with SNB-75 CNS; 58.1% in the assay on SNB-19 CNS; 49.5% in the assay with U251 CNS; 16.4% in the assay on PC-3 prostate; 18.8% in the assay with SK-MEL-5 melanoma; 53.9% in the assay on UACC-62 melanoma. For the same molecule, the growth is 60.8% in the assay on LOX IMVI melanoma and 86.7% with SK-MEL-28 melanoma.
On to `COc1cc(C2C(C#N)=C(c3c[nH]c4ccccc34)Nc3nc(N)[nH]c(=O)c32)cc(OC)c1OC` (stereo not given), for which the growth is 86.5% in the assay with DU-145 prostate; 50.4% in the assay with K-562 leukemia; 71.1% in the assay on MALME-3M melanoma; 89.5% with MDA-MB-231 breast; 73.2% in the assay with RXF 393 renal; 88.3% in the assay on SF-268 CNS. Also, the growth with SF-295 CNS was 97.6%; in the assay with SF-539 CNS, 48.4%; with UACC-257 melanoma, 99.1%; with M14 melanoma, 95.7%; in the assay with HCT-15 colon, 105%; in the assay on HT29 colon, 107%. Moreover, the growth with SNB-75 CNS was 80%; in the assay with SNB-19 CNS it was 66.5%; with U251 CNS it was 73.6%; in the assay with PC-3 prostate, 62.8%; in the assay with SK-MEL-5 melanoma, 67.4%; in the assay on UACC-62 melanoma, 84.2%. The growth was 52% in the assay with LOX IMVI melanoma and 56.2% in the assay with SK-MEL-28 melanoma.
For the molecule `COc1cccc(-c2nnc(COc3ccc(-c4nc5ccccc5[nH]4)cc3OC)o2)c1`, the growth is 98.9% in the assay with DU-145 prostate; 55.5% in the assay on K-562 leukemia; 89.9% in the assay with MALME-3M melanoma; 91.7% with MDA-MB-231 breast; 104% with RXF 393 renal; 103% in the assay on SF-268 CNS. The growth in the assay with SF-295 CNS is 101%; with SF-539 CNS, 104%; in the assay on UACC-257 melanoma, 109%; in the assay with M14 melanoma, 103%; with HCT-15 colon, 78.3%; in the assay with HT29 colon it was 96.1%. Also, the growth in the assay on SNB-75 CNS is 109%; in the assay on SNB-19 CNS, 98.1%; with U251 CNS, 97%; in the assay on PC-3 prostate, 97.7%; with SK-MEL-5 melanoma, 67.4%; in the assay with UACC-62 melanoma it was 95.1%. Moreover, the growth with LOX IMVI melanoma is 104%; with SK-MEL-28 melanoma, 98.1%.
On to `NS(=O)(=O)c1ccc(N2N=C(c3ccc(-c4ccccc4)cc3)CC2c2ccc(Cl)cc2)cc1` (stereo not given), for which the growth with DU-145 prostate is 96.6%; in the assay on K-562 leukemia, 71.2%; in the assay with MALME-3M melanoma, 106%; in the assay with MDA-MB-231 breast it was 86.9%; with RXF 393 renal, 73.4%; in the assay with SF-268 CNS, 83.5%. Besides, the growth was 88.4% with SF-295 CNS; 93.9% in the assay on SF-539 CNS; 92.4% with UACC-257 melanoma; 98.2% in the assay on M14 melanoma; 60.9% with HCT-15 colon; 64.4% with HT29 colon. In addition, the growth with SNB-75 CNS was 99.8%; in the assay with SNB-19 CNS, 86.5%; with U251 CNS, 75.7%; with PC-3 prostate it was 43.2%; with SK-MEL-5 melanoma it was 86.8%; with UACC-62 melanoma, 51.1%. Further, the growth in the assay on LOX IMVI melanoma was 87.2%; with SK-MEL-28 melanoma it was 96.8%.
Take `COc1ccc(-c2nc(-c3nc4ccc(OC)cc4[nH]3)c3ccccn23)cc1`: the growth with DU-145 prostate was 71.9%; in the assay on K-562 leukemia, 25.5%; with MALME-3M melanoma it was 104%; in the assay on MDA-MB-231 breast, 83%; with RXF 393 renal, 75.7%; in the assay with SF-268 CNS, 57.5%. Also, the growth is 52% in the assay on SF-295 CNS; 90.2% in the assay with SF-539 CNS; 92.9% with UACC-257 melanoma; 77.5% in the assay on M14 melanoma; 59.7% in the assay on HCT-15 colon; 58.6% in the assay with HT29 colon. Moreover, the growth with SNB-75 CNS was 57%; in the assay with SNB-19 CNS, 85.5%; in the assay on U251 CNS it was 61.6%; in the assay with PC-3 prostate it was 35%; in the assay with SK-MEL-5 melanoma, 59%; in the assay with UACC-62 melanoma it was 79%. Moreover, the results for the growth in the assay with LOX IMVI melanoma and in the assay on SK-MEL-28 melanoma were 71.1% and 98.1%, respectively.
As for `COc1cc(CSc2nc3ccc(Cl)cc3c(=O)n2Cc2ccccc2)cc(OC)c1OC`, the growth is 40.8% in the assay with DU-145 prostate; 12.9% in the assay on K-562 leukemia; 38.9% in the assay on MALME-3M melanoma; 38.8% in the assay on MDA-MB-231 breast; 13.1% in the assay on RXF 393 renal; 41% in the assay with SF-268 CNS. The growth with SF-295 CNS is 28.9%; in the assay on SF-539 CNS, 5.82% (active); in the assay on UACC-257 melanoma, 46.5%; with M14 melanoma, 35.4%; in the assay on HCT-15 colon, 24.9%; with HT29 colon, 11.7%. The growth in the assay on SNB-75 CNS was -34.5% (active); with SNB-19 CNS, 61.1%; in the assay with U251 CNS it was 32.8%; with PC-3 prostate it was 55.1%; in the assay on SK-MEL-5 melanoma it was 25.7%; in the assay with UACC-62 melanoma it was 16.2%. Moreover, the growth was 39.3% with LOX IMVI melanoma and 43.7% in the assay on SK-MEL-28 melanoma.
